What all share (test): NCI-60 one-dose screen, 48 h (100 = growth as untreated, 0 = no growth, -100 = all killed)
The subject of assay [1] is HCT-15 colon. The following applies: 10 µM unless noted.
The test system of assay [2] is HT29 colon. The following applies: 10 µM unless noted.
The test system of assay [3] is SNB-75 CNS. The note with it: 10 µM unless noted.
Assay [4] concerns SNB-19 CNS. The note with it: 10 µM unless noted.
Assay [5] concerns U251 CNS. The note with it: 10 µM unless noted.
Assay [6] concerns PC-3 prostate. The following applies: 10 µM unless noted.
Assay [7] concerns SK-MEL-5 melanoma. The note with it: 10 µM unless noted.
The test system of assay [8] is UACC-62 melanoma. The note with it: 10 µM unless noted.
The subject of assay [9] is LOX IMVI melanoma. The note with it: 10 µM unless noted.
In assay [10] the test system is SK-MEL-28 melanoma. The note with it: 10 µM unless noted.
In assay [11] the test system is SK-MEL-2 melanoma. The following applies: 10 µM unless noted.
For assay [12], the system named is EKVX NSCLC. The following applies: 10 µM.
For assay [13], the system named is SN12C renal. The note with it: 10 µM unless noted.
The subject of assay [14] is UO-31 renal. The note with it: 10 µM unless noted.
The test system of assay [15] is TK-10 renal. The following applies: 10 µM unless noted.
In assay [16] the test system is ACHN renal. The following applies: 10 µM unless noted.
The test system of assay [17] is CCRF-CEM leukemia. The following applies: 10 µM.
Assay [18] deals with A498 renal. The note with it: 10 µM unless noted.
The test system of assay [19] is MOLT-4 leukemia. The following applies: 10 µM unless noted.
Assay [20] concerns CAKI-1 renal. The note with it: 10 µM unless noted.

The panel holds about 83,000 compounds, 20% with a hit somewhere; the sample as a whole holds those more often.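 Single-concentration screen, 48 h exposure, 96-well plates. Endpoint: percent growth. Below 10 = active.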 A number with no mark means an inactive call. The source made the active and inactive calls.

Results on nine compounds are retold here after PubChem BioAssay (NCI).

Turning to `COC1=C(OC)C(=O)c2ccccc2C1=O`, the growth in assay [1] is 101%; in assay [2], 107%; in [3], 72.7%; in assay [4] it was 102%; in assay [5] it was 89.9%; in assay [6] it was 82.3%. The growth in assay [7] is 13.6%; in assay [8], 101%; in [9] it was 63.4%; in [10], 101%; in [11], 107%; in assay [12], 97.8%. Further, the growth in assay [13] was 108%; in assay [14], 78.6%; in assay [15] it was 115%; in assay [16], 92%; in assay [17] it was 61.6%.

On to `O=C1/C(=C\c2cn(-c3nc(N4CCOCC4)nc(N4CCOCC4)n3)c3ccccc23)c2ccccc2N1c1c(Cl)cccc1Cl`, for which the growth in assay [1] is 64.5%; in [2], 73.9%; in assay [3], 0.936% (active); in [4], 69.6%; in [5] it was 53.5%; in [6], 24.3%. In addition, the growth is 83% in [7]; 46.6% in assay [8]; 69.8% in assay [9]; 77.2% in assay [10]; 74% in assay [11]; 61% in assay [12]. Further, the growth was 64.8% in assay [13]; 24.6% in assay [14]; 60% in [15]; 72.7% in [16]; -43.7% (active) in assay [18]; 60.5% in assay [19].

`N=C(N)N=Nc1ccc(NN=C(N)N)c2ccccc12`: the growth in assay [1] is 110%; in assay [2], 99.3%; in [3], 73.1%; in assay [4], 51.7%; in [5] it was 35.5%; in assay [6] it was 87.8%. The growth in [7] is 138%; in assay [8], 102%; in [9], 103%; in assay [10], 113%; in [11], 104%; in assay [12], 116%. The growth in assay [13] was 73.2%; in [14], 69.6%; in [15], 108%; in assay [16], 105%; in assay [17] it was 101%; in assay [19], 97.1%.

`C=CCNC(=S)NNc1ccc([N+](=O)[O-])cn1`: the growth was 100% in assay [1]; 90.5% in assay [2]; 81.8% in [3]; 103% in assay [4]; 101% in assay [5]; 100% in [6]. Moreover, the growth was 94.3% in [7]; 99.3% in assay [8]; 82% in assay [9]; 106% in assay [10]; 94.4% in assay [11]; 99.9% in assay [12]. The growth was 100% in assay [13]; 83.7% in [14]; 104% in assay [15]; 104% in assay [16]; 71.2% in [17]; 99.4% in assay [19].

Consider `COc1ccc(-c2nc(SCC(C)C)nc(Nc3ccc(C)cc3)c2C#N)cc1`, for which the growth in assay [1] was 84.8%; in assay [2], 82.9%; in assay [3], 60.6%; in assay [4] it was 78.4%; in [5], 21.2%; in [6] it was 86.1%. For the same compound, the growth in assay [7] was 86.1%; in assay [8] it was 102%; in assay [9] it was 73.9%; in assay [10], 94.6%; in [11], 107%; in assay [12] it was 72.8%. Further, the growth was 41.3% in assay [13]; 59.7% in [14]; 43.3% in assay [15]; 13.6% in assay [16]; 81.6% in assay [19].

As to `CCCC(=O)Nc1ccccc1C(=O)O`, the growth in [1] was 95.4%; in [2], 96.6%; in [3], 89.4%; in assay [4], 106%; in assay [5], 89.7%; in [6], 103%. The growth in [7] was 99%; in [8], 105%; in assay [9], 92.5%; in assay [10] it was 107%; in assay [11], 100%; in [12] it was 96.4%. The growth in assay [13] was 109%; in [14] it was 91.3%; in [15], 92.3%; in assay [16], 108%; in assay [17], 104%; in assay [19], 98.6%.

On to `CCCCCCNC(=O)Oc1ccc(/C(=C(/C)Cc2ccc(OC)cc2)c2ccc(OCCN(C)C)cc2)cc1`, for which the growth in assay [1] was 1.78% (active); in assay [2], -7.26% (active); in assay [3], 50.5%; in assay [4], 78.8%; in assay [5] it was 23.4%; in [6] it was 56.3%. Further, the growth in [7] was -49.6% (active); in [8] it was 40.5%; in assay [9], -15.9% (active); in [10], 68.6%; in assay [11] it was 111%; in [12] it was 78.1%. Moreover, the growth in [13] is 60.3%; in assay [14], 38.9%; in [15] it was 71.5%; in assay [16], 64.2%; in assay [19] it was 30.7%.

As for `COC(=O)c1ccc2[nH]c(O)c(C(=Nc3ccc(N(C)C(=O)CN4CCN(C)CC4)cc3)c3ccc(CCO)cc3)c2c1`, the growth in assay [1] is 82.1%; in assay [2] it was 43.8%; in assay [3], 18.1%; in [4], 31.4%; in assay [5], 31.3%; in assay [6], 56.4%. Also, the growth in assay [7] was 50%; in assay [8], 73.7%; in assay [9] it was 37.5%; in assay [10] it was 38.3%; in assay [11], 34.9%; in assay [12], 85.5%. Also, the growth in assay [13] was 27.8%; in assay [15], 65.2%; in [16] it was 74.1%; in assay [20], 33.1%; in assay [18], 45.6%; in assay [19], 21.4%.

For `CC(=O)OCC(=O)[C@@]1(O)[C@H](C)C[C@H]2[C@@H]3C=C(C)C4=Cc5c(cnn5-c5ccc(F)cc5)C[C@]4(C)[C@H]3[C@@H](O)C[C@@]21C`, the growth is -11.1% (active) in [1]; -43.4% (active) in assay [2]; 6.75% (active) in assay [3]; 25.9% in assay [4]; 9.65% (active) in assay [5]; 12% in assay [6]. The growth in assay [7] is -47.3% (active); in assay [8], -9.5% (active); in assay [9], 1.77% (active); in assay [10], 34.5%; in assay [11], 22.5%; in assay [12] it was 28.5%. The growth in assay [13] is 40.5%; in assay [14] it was 3.92% (active); in assay [15], 19.7%; in assay [16], 13.5%; in [17], 6.74% (active); in assay [19] it was 1.22% (active).
